Values joined by “and” are separate entries in the source; they are usually repeats but may differ in a detail not shown here. Equal entries are not always repeated. Inconclusive results are not listed. Active and inactive are the calls of the source. The call rests on the fitted dose curve; in most records, active means well fitted curve in the direction sought with a large enough effect; inconclusive means small, poorly fitted or top-dose-only effect, or another doubt; inactive means no such curve, though single readings can be large; an effect the other way counts as inactive or inconclusive.
How the values were obtained:
[1] = Viability qHTS for spleen associated tyrosine kinase inhibitor (SYKi) naive MV4-11 cells (AID 1963823); details: MV4-11 AML viability, CellTiter-Glo luminescence, 72 h; series mostly up to 45 µM; further: nearly all actives have a fitted effect of over 40% in size
Procedure, shortened: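 Read-out: CellTiter-Glo luminescence. Exposure: 72 hr, 37 C, 5% CO2, 95% humidity. Cells: MV4-11 without SYK inhibitor history, 500/well, qHTS format.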

[2] = Viability qHTS for spleen associated tyrosine kinase inhibitor (SYKi) drug resistant MV4-11 cells (AID 1963824); details: SYKi-resistant MV4-11 viability, CellTiter-Glo, 72 h; series mostly up to 45 µM; further: nearly all actives have a fitted effect of over 35% in size
Procedure, shortened: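 SYK-inhibitor-resistant MV4-11 AML cells were seeded at 500 per well onto compound and cultured 72 hours (37 °C, 5% CO2). CellTiter-Glo was then added, and after 10 min at room temperature, luminescence gave viability.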

[3] = Quantitative highthroughput screen to assess conditional lethalithy of NOMO1 cells grown in RPMI1640 with untreated serum (RPMI+s) (AID 1963876); details: NOMO1 AML cells in RPMI+serum, CellTiter-Glo viability, 48 h; series mostly up to 45.8 µM; further: nearly all actives have a fitted effect of over 35% in size;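 on Viability: 100% = DMSO wells and 0% = empty wells without cells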
Procedure, shortened: (§1)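 Each medium arm—HPLM with 10% dialyzed FBS, or RPMI1640 with 5 mM glucose and 10% untreated or dialyzed FBS—was screened against an 11-point, 3-fold compound titration for 48 h at 37 °C, with CellTiter-Glo luminescence as endpoint.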

[4] = Quantitative highthroughput screen to assess conditional lethalithy of SEM cells grown in RPMI1640 with unreated serum (RPMI+s) (AID 1963883); details: SEM B-ALL cells, CellTiter-Glo viability, 48 h; series mostly up to 45.8 µM; further: nearly all actives have a fitted effect of over 35% in size;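 on Viability: 100% = DMSO wells and 0% = empty wells without cells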
Procedure, shortened: as §1

[5] = Cellular viability qHTS for adrenocortical cancer (ACC) cell line SW-13 (AID 1963989); details: SW-13 ACC cells viability, CellTiter-Glo, 48 h; activity (max response): active compounds read low; further: nearly all actives have a fitted effect of over 65% in size;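 on activity (max response): cells grown in serum-free medium with ITS supplement; on the % scale 0 is the no-effect control and ±100 the full control effect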
Procedure, shortened: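 Viability was read as CellTiter-Glo luminescence after 48 h compound treatment (up to 46 uM final) of SW-13 cells grown serum-free; titration curves were fit with a four-parameter logistic model to give IC50 and efficacy.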

[6] = Cellular viability qHTS for adrenocortical cancer (ACC) cell line NCI-H295R (AID 1963990); details: CellTiter-Glo ATP luminescence, 48 h; series mostly up to 46.1 µM; further: nearly all actives have a fitted effect of over 60% in size
Procedure, shortened: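 CellTiter-Glo ATP luminescence, read 48 h after compound addition, measured viability of NCI-H295R adrenocortical cells grown serum-free with ITS. Final concentrations spanned up to 46 uM. Data normalized to DMSO and doxorubicin, fitted for IC50 and maximal response.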

[7] = Quantitative highthroughput screen to assess conditional lethalithy of NOMO1 cells grown in RPMI1640 with dialyzed fetal bovine serum (RPMI+ds) (AID 1963877); details: NOMO1 in RPMI+dialyzed FBS viability, ATP luminescence, 48 h; series mostly up to 45.8 µM; further: nearly all actives have a fitted effect of over 30% in size;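 on Viability: 100% = DMSO control wells and 0% = empty wells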
Procedure, shortened: as §1

[8] = Quantitative highthroughput screen to assess conditional lethalithy of NOMO1 cells grown in Human Plasma-Like Medium with dialyzed fetal bovine serum (HPLM+ds) (AID 1963878); details: NOMO1 AML cells in HPLM+ds, CellTiter-Glo viability, 48 h; series mostly up to 45.8 µM; further: nearly all actives have a fitted effect of over 35% in size;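 on Viability: 100% = DMSO wells and 0% = empty wells on each plate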
Procedure, shortened: as §1

[9] = Quantitative highthroughput screen to assess conditional lethalithy of P12 Ichikawa cells grown in Human Plasma-Like Medium with dialyzed fetal bovine serum (HPLM+ds) (AID 1963879); details: ATP luminescence, 48 h; Potency: viability; series mostly up to 45.8 µM; further: nearly all actives have a fitted effect of over 35% in size
Procedure, shortened: as §1

[10] = Quantitative highthroughput screen to assess conditional lethalithy of P12 Ichikawa cells grown in RPMI1640 with dialyzed fetal bovine serum (RPMI+ds) (AID 1963880); details: ATP luminescence, 48 h; Potency: P12-Ichikawa viability; series mostly up to 45.8 µM; further: nearly all actives have a fitted effect of over 35% in size;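 on Viability: 100% = DMSO wells and 0% = empty wells on each plate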
Procedure, shortened: as §1

[11] = Quantitative highthroughput screen to assess conditional lethalithy of SEM cells grown in Human Plasma-Like Medium with dialyzed fetal bovine serum (HPLM+ds) (AID 1963882); details: SEM B-ALL cells in HPLM+ds, CellTiter-Glo viability, 48 h; series mostly up to 45.8 µM; further: nearly all actives have a fitted effect of over 35% in size
Procedure, shortened: as §1

[12] = Quantitative highthroughput screen to assess conditional lethalithy of P12 Ichikawa cells grown in RPMI1640 with untreated serum (RPMI+s) (AID 1963881); details: ATP luminescence, 48 h; Potency: viability; series mostly up to 45.8 µM; further: nearly all actives have a fitted effect of over 35% in size;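 on Viability: 100% = DMSO wells and 0% = empty wells without cells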
Procedure, shortened: as §1

[13] = Quantitative highthroughput screen to assess conditional lethalithy of SEM cells grown in RPMI1640 with dialyzed fetal bovine serum (RPMI+ds) (AID 1963884); details: SEM B-ALL cells, RPMI+dialyzed FBS, CellTiter-Glo viability, 48 h; series mostly up to 45.8 µM; further: nearly all actives have a fitted effect of over 35% in size;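 on Viability: 100% = DMSO control wells and 0% = empty wells without cells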
Procedure, shortened: as §1
Potency means the concentration at half of the fitted maximal effect.

C=CC(=O)Nc1cccc(Oc2nc(Nc3ccc(N4CCN(C)CC4)cc3OC)ncc2Cl)c1
active: Potency [1] 1.64 µM and 1.66 µM | Potency [2] 2.06 µM and 2.95 µM | Potency [4] 3.72 µM | Potency [5] 8.91 µM | Potency [6] 8.91 µM
inactive: Potency [3]

CN1c2cc(O)c(N=NC(N)=O)cc2CC1S(=O)(=O)O (stereo not drawn)
inactive: Potency [1] | Potency [2] | Potency [7] | Potency [8] | Potency [9] | Potency [10] | Potency [11] | Potency [4] | activity (max response) [5] 12.8% | Potency [6]

C[Se]CCC(N)C(=O)O (stereo not drawn)
inactive: Potency [1] | Potency [2] | Potency [7] | Potency [8] | Potency [9] | Potency [10] | Potency [12] | activity (max response) [5] -4.29% | Potency [6]

CC(=O)O[C@H]1C(=O)[C@@]2(C)C([C@H](OC(=O)c3ccccc3)[C@]3(O)C[C@H](OC(=O)[C@H](O)[C@@H](NC(=O)c4ccccc4)c4ccccc4)C(C)=C1C3(C)C)[C@]1(OC(C)=O)CO[C@@H]1C[C@@H]2O (stereo partly drawn)
active: Potency [1] 5.1 nM and 8.3 nM | Potency [2] 3.6 nM and 7.4 nM | Potency [3] 0.0013 µM | Potency [6] 0.1 µM

CC(C(=O)O)c1ccc2c(c1)CC(=O)c1ccccc1S2 (stereo not drawn)
active: Potency [3] 7.43 µM | Potency [10] 10.5 µM | Potency [12] 9.35 µM
inactive: Potency [1] | Potency [2] | Potency [11] | Potency [4] | Potency [13] | activity (max response) [5] -16.4% and 14.9% | Potency [6]

Nc1cc(C(F)(F)F)c(-c2cc(N3CCOCC3)nc(N3CCOCC3)n2)cn1
active: Potency [1] 2.06 µM and 1.86 µM | Potency [2] 1.46 µM and 2.09 µM | Potency [7] 1.87 µM | Potency [8] 1.18 µM | Potency [9] 1.32 µM | Potency [10] 1.32 µM | Potency [12] 1.66 µM | Potency [11] 0.935 µM | Potency [4] 1.05 µM | Potency [13] 0.833 µM | Potency [5] 2 µM | Potency [6] 3.16 µM

O=C(O)Cc1cccc(OCCCN(Cc2cccc(C(F)(F)F)c2Cl)CC(c2ccccc2)c2ccccc2)c1
inactive: Potency [7] | Potency [8] | Potency [9] | Potency [10] | Potency [12] | Potency [11] | Potency [13]
active: Potency [1] 20.9 µM | Potency [2] 16.6 µM | Potency [6] 22.4 µM

CNC1CCC(N(Cc2cccc(-c3ccncc3)c2)C(=O)c2sc3c(F)ccc(F)c3c2Cl)CC1 (stereo not drawn)
inactive: Potency [3]
active: Potency [1] 2.63 µM and 8.2 µM | Potency [2] 8.33 µM and 7.31 µM | Potency [6] 7.08 µM

Nc1ccc(C(=O)Nc2cccc(-c3nc(N4CCOCC4)c4oc5ncccc5c4n3)c2)cn1
inactive: Potency [3] | activity (max response) [5] -13.4%
active: Potency [1] 10.3 µM | Potency [2] 3.66 µM | Potency [11] 20.9 µM | Potency [4] 18.7 µM | Potency [13] 20.9 µM

NC1(C(=O)N[C@@H](CCO)c2ccc(Cl)cc2)CCN(c2ncnc3[nH]ccc23)CC1
inactive: activity (max response) [5] -21.3%
active: Potency [1] 0.461 µM | Potency [2] 0.651 µM | Potency [3] 10.5 µM | Potency [4] 3.32 µM | Potency [13] 2.64 µM | Potency [6] 5.62 µM

Cc1ccc(C(=O)Nc2cccc(C(F)(F)F)c2)cc1Nc1nc(-c2cccnc2)nc2c1cnn2C
active: Potency [1] 8.33 µM | Potency [2] 6.61 µM | Potency [5] 2.51 µM | Potency [6] 3.16 µM
inactive: Potency [7] | Potency [8] | Potency [9] | Potency [10] | Potency [12]

C#Cc1cccc(Nc2ncnc3cc(OCCOC)c(OCCOC)cc23)c1
active: Potency [1] 3.76 µM and 1.86 µM | Potency [2] 6.68 µM and 2.31 µM | Potency [5] 4.11 µM and 8.91 µM | Potency [6] 6.51 µM
inactive: Potency [3]

CC(C)Nc1cc(-c2c[nH]c(C(=O)N[C@H](CO)c3cccc(Cl)c3)c2)c(Cl)cn1
active: Potency [1] 2.91 µM and 2.09 µM | Potency [2] 1.64 µM and 2.63 µM | Potency [3] 14.8 µM | Potency [11] 20.9 µM | Potency [4] 18.6 µM | Potency [13] 16.6 µM | Potency [5] 15.8 µM | Potency [6] 8.91 µM

CN(CCOc1ccc(NS(C)(=O)=O)cc1)CCc1ccc(NS(C)(=O)=O)cc1
inactive: Potency [1] | Potency [2] | Potency [7] | Potency [8] | Potency [9] | Potency [10] | Potency [12] | Potency [11] | Potency [4] | activity (max response) [5] 0.645% and 1.15% | Potency [6]

CCc1cccc2c3c([nH]c12)C(CC)(CC(=O)O)OCC3 (stereo not drawn)
inactive: Potency [1] | Potency [2] | Potency [7] | Potency [8] | Potency [9] | Potency [10] | Potency [12] | activity (max response) [5] 7.18% | Potency [6]

c1cncc(CN2CCC(n3ncc4c(N5CCOCC5)nc(-c5ccc6[nH]ccc6c5)nc43)CC2)c1
active: Potency [1] 1.03 µM and 1.32 µM | Potency [2] 1.84 µM and 1.86 µM | Potency [3] 16.6 µM | Potency [10] 13.2 µM | Potency [12] 13.2 µM | Potency [4] 14.8 µM | Potency [13] 14.8 µM | Potency [6] 3.55 µM
inactive: activity (max response) [5] -29.6%

Cn1c(=O)c(-c2c(Cl)cccc2Cl)cc2cnc(Nc3cccc(C(=O)O)c3)nc21
inactive: Potency [3] | Potency [12] | activity (max response) [5] -0.886% | Potency [6]
active: Potency [1] 0.662 µM | Potency [2] 0.259 µM | Potency [4] 14.8 µM

Cc1cccc(-c2[nH]c(C(C)(C)C)nc2-c2ccc3nccnc3c2)n1
active: Potency [1] 20.9 µM and 3.26 µM | Potency [2] 18.6 µM and 1.3 µM | Potency [11] 23.5 µM | Potency [4] 20.9 µM | Potency [13] 18.7 µM
inactive: Potency [3] | Potency [10] | Potency [6]

COCCOC(=O)C1=C(C)NC2=C(C(=O)CC(c3ccccc3OC)C2)C1c1cccc(O)c1 (stereo not drawn)
active: Potency [1] 2.95 µM and 4.11 µM | Potency [2] 2.35 µM and 5.8 µM
inactive: Potency [7]

CCOC(=O)[C@@H](N)CCC(=O)N[C@@H](CSCc1ccccc1)C(=O)N[C@@H](C(=O)OCC)c1ccccc1
active: Potency [1] 5.9 µM | Potency [2] 5.9 µM
inactive: Potency [7] | Potency [9] | Potency [10] | Potency [12] | Potency [11] | Potency [4] | Potency [13] | activity (max response) [5] -10.6%
